In the assay the target is AMP-activated protein kinase, AMPK (Homo sapiens) (UniProt P54646+O43741+P54619+Q9UGJ0+Q9Y478+Q13131+Q9UGI9). Kind of assay: AMP-dependent Kinase enzyme assay. An in vitro enzyme assay that detects ADP turnover that is directly proportional to AMPK activity. This uses naive AMPK that is activated during the assay with MK-8722. Also noted: scale not given: direction of the effect not stated beside the values. Type of assay: functional. The following applies: 30 µM.
Consider `O=C(c1cnc2ccccn12)N1CCCC(c2ccn[nH]2)C1` (stereo not given), for which the Percent Effect came out at 7.56%.

As to `Cc1ccc(O)c(C(=O)N2CCC3(CCCNC3)C2)c1` (stereo not given), the Percent Effect worked out at 11.1%.

With `CC(C)C(CNC(=O)CCn1cncn1)N1CCc2ccccc2C1` (stereo not given), the Percent Effect amounted to 0.687%.

On to `Cc1nsc(C(=O)NCCc2ccc(Cl)cc2)n1`, for which the Percent Effect is -0.0138%.

As for `CCOc1ccc(CN2CCOCC2c2[nH]ncc2C)cc1CO` (stereo not given), the Percent Effect turned out to be 22.7%.

Turning to `Cc1cc(C)n(CC2CCN(CC(O)COc3ccccc3)CC2)n1` (stereo not given), the Percent Effect was 2.9%.

As to `Cc1cc(C)n(-c2cccc(NC(=O)N3CCC[C@@H]3CO)c2)n1`, the Percent Effect is -5.07%.

With `CC1(C)OC(=O)N(CCOc2ccc(F)cc2)C1=O`, the Percent Effect turned out to be 5.04%.

For `CSc1ccc(C(=O)C2CCCN(C(=O)CCn3cnnn3)C2)cc1` (stereo not given), the Percent Effect was determined as 10.2%.

With `CC(C)c1cc(C(=O)NCCc2nc(-c3ccncc3)n[nH]2)[nH]n1`, the Percent Effect was 39.1%.

Consider `O=C(CN1CC(c2nc(-c3ccco3)no2)C1)NCc1ccc(F)cc1`, for which the Percent Effect is 1.74%.

For the compound `CCOC(=O)N1CCC(NC(=O)c2cccc(C3CCCNC3)c2)CC1` (stereo not given), the Percent Effect amounted to 7.59%.

For `O=C(c1cnn2ccccc12)N1CCCC(OCc2ccccn2)C1` (stereo not given), the Percent Effect came out at 14.8%.

On to `CCc1ccc2nc(C)cc(C(=O)NC[C@@H]3CCNC[C@H]3O)c2c1`, for which the Percent Effect is -4.5%.

As for `O=C(Nc1ccccc1C(=O)NCCN1CCOCC1)c1ccco1`, the Percent Effect was -3.24%.

On to `C[C@@H]1CN(C(=O)C2(Cn3cccn3)CC2)CC[C@@]1(O)C1CCOCC1`, for which the Percent Effect came out at 6.2%.

In the case of `COc1cccc([C@@]2(O)CC[C@@H]3CN(C(=O)c4ccn(C)n4)C[C@@H]32)c1`, the Percent Effect is 12.3%.

In the case of `O=C(CN1CC(c2nc(C3CC3)no2)C1)NCc1ccc(F)cc1`, the Percent Effect came to 3.03%.

For `CC(=O)Cn1c(C)cc(=O)c2cc(F)ccc21`, the Percent Effect came out at 10.5%.

Regarding `Cc1cc(CNC(=O)N2CCOC(c3ccccc3Cl)C2)no1` (stereo not given), the Percent Effect was -7.62%.

For the compound `Cc1nc(C)c(CN2CCOC(Cc3ccccc3Cl)C2)nc1C` (stereo not given), the Percent Effect stood at 0.455%.

For `Cc1cc(C(=O)N(C)CCN(C)C(=O)OC(C)(C)C)oc1C`, the Percent Effect was 5.9%.

With `Cc1nsc(C(=O)NCCc2ccc(F)cc2)n1`, the Percent Effect is -2.41%.

Regarding `Cc1c(C(=O)N(C)c2ccccc2)cccc1N(C)S(C)(=O)=O`, the Percent Effect is 12%.

Regarding `CCCn1cc(NC(=O)c2cccc(CN3CC=CC3)c2)nn1`, the Percent Effect is 3.97%.

As for `c1nc(N2CCCC2)ncc1CN1CCCC(CN2CCCCC2)C1` (stereo not given), the Percent Effect was -7.34%.

As to `COCC1(Nc2nc(C)nc3c2cnn3C)CCCC1`, the Percent Effect was -2.92%.

Consider `Cc1nccn1CCN(C)C(=O)c1cn(-c2ccccc2)nn1`, for which the Percent Effect was -5.19%.

As to `CNS(=O)(=O)c1ccc(CNC(=O)NCc2cc[nH]n2)cc1`, the Percent Effect was determined as 2.83%.

For the compound `c1ccc(OCCNC2=NCCCN2)cc1`, the Percent Effect was -8.51%.

In the case of `O=C(Nc1ccc2c(c1)C(=O)NC2=O)c1ccc(Cl)s1`, the Percent Effect is -3.34%.

Take `CCCc1ccc(CN2CCC3(CCC(=O)N(C(C)C(=O)O)C3)CC2)o1` (stereo not given): the Percent Effect was 31.1%.

On to `COc1ccc(F)cc1CN(CC(N)=O)C(C)C`, for which the Percent Effect was -8.18%.

As to `Cn1c(CN2CC[C@](C)(O)C(C)(C)C2)cc2ccccc21`, the Percent Effect was 12.4%.

`O=C(CCCn1ccnc1)NC1CCCN(c2ccccc2Cl)C1` (stereo not given): the Percent Effect came out at 6.12%.

`CCOc1ccccc1C(C(=O)O)N(C)Cc1nc(C)c[nH]1` (stereo not given): the Percent Effect came out at 7.59%.

Take `CC(C)c1nc(C2CCCN2CCS(C)(=O)=O)no1` (stereo not given): the Percent Effect was found to be 6.84%.

For `CC(C)(C)NC(=O)c1cnc2n1CCCC2`, the Percent Effect came to 0.336%.

In the case of `CCC(O)CNC(=O)c1cc(COc2ccc(OC)cc2Cl)[nH]n1` (stereo not given), the Percent Effect amounted to 2.19%.

Take `COc1cc(C)c(S(=O)(=O)CC(=O)N(C)C2CC2)cc1OC`: the Percent Effect amounted to 2.73%.

The values are drawn from ChEMBL document CHEMBL3988442, “University of Dundee, Small-Polar-MMV Screening Library” (2021).
